Source: PubChem (National Center for Advancing Translational Sciences (NCATS))
3T3 cytotox: cytotoxic compounds in NIH 3T3 cells; NIH 3T3 viability, CellTiter-Glo ATP luminescence, 48-72 h; Potency, µM (top dose mostly 96.7 µM), inactives show at the highest dose activity change, negative = cytotoxicity, usual class: inhibitors; actives 4.3% (n = 94,000); further: nearly all actives have a fitted effect of over 55% in size
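Cytotoxicity was measured by CellTiter-Glo ATP luminescence after 48 or 72 h compound exposure at 37 °C. Mouse NIH 3T3 fibroblasts were seeded at 400 cells/well and dosed by 23 nL pin transfer.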
HEK cytotox: kills HEK 293 cells; Potency, µM (highest dose often 115 µM), without a hit: at the highest dose activity change, negative = cytotoxicity, actives largely listed as inhibitors; HEK 293 viability, ATP luminescence (CellTiter-Glo), 48-72 h; actives 6.6% (n = 94,000); AID 1345083; further: nearly all actives have a fitted effect of over 60% in size
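Read-out: CellTiter-Glo ATP luminescence. Cells: HEK 293, 250 cells/well. Exposure: 48 or 72 hr, 37 degree Celsius.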
GPT2 inh: inhibitors of human GPT2 alanine aminotransferase; Q8TD30; Recombinant GPT2, coupled pyruvate oxidase/HRP Amplex Red fluorescence; Potency, µM (series often up to 57.7 µM), for inactives: at the highest dose activity change, negative = inhibition, hits mostly inhibitors; actives 0.25% (n = 100,000); further: nearly all actives have a fitted effect of over 60% in size
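Fluorescence of coupled pyruvate oxidase/HRP/Amplex Red system (50uM Amplex, 30 min, dark) reports pyruvate formed by GPT2. Enzyme reaction: 10ng/uL GPT2, 2mM L-alanine, 250uM a-KG, 30 min room temperature, pH 7.5; 50uM AOA control.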
NPR1 antag: antagonists of human natriuretic peptide receptor Npr1. P16066. HEK293 hNpr1 GloSensor cGMP, ANP-stimulated luminescence. Potency, µM (titrated, usually from 46.3 µM), inactives show top-dose activity change, negative = inhibition, hits mostly inhibitors. actives 1.6% (n = 76,000). AID 1347048; calls by dose curve; further: nearly all actives have a fitted effect of over 60% in size
Target sequence (P16066 whole entry, looked up): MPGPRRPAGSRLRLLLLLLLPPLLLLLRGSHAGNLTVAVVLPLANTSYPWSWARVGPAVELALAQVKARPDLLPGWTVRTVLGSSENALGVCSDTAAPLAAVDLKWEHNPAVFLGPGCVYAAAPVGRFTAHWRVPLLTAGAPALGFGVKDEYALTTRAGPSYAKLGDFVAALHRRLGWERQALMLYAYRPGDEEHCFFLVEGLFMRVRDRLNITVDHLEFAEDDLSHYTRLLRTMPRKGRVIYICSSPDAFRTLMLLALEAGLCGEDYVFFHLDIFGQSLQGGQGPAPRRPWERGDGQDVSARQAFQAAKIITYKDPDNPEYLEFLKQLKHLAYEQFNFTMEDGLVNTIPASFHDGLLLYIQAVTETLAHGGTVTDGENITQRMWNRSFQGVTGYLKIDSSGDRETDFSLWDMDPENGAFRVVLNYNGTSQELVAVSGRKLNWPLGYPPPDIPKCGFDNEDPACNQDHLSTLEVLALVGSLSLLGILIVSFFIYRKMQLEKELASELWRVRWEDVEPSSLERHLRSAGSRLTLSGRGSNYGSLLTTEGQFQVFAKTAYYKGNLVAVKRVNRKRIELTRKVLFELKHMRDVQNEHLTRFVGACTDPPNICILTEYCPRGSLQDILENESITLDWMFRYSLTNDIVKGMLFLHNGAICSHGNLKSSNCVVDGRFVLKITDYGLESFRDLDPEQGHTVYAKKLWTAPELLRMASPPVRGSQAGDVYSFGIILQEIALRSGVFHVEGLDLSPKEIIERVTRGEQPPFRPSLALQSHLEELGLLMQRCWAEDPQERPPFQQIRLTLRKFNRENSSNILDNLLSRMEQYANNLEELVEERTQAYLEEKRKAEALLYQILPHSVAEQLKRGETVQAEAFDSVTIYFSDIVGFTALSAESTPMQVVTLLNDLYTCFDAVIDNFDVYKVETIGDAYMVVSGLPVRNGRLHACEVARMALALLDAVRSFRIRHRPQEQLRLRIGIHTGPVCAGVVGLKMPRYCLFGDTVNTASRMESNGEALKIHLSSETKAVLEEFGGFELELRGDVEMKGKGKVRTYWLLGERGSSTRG
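Compound pre-incubated 30 min at room temperature on GloSensor-loaded HEK293 cells stably carrying hNpr1 and the pGS-40F cGMP biosensor. Stimulation uses hNppA at 0.1 nM final; luminescence is taken at baseline and 20 min post-agonist.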
Luciferase inh: inhibitors of firefly (Photinus pyralis) luciferase; P08659; purified P. pyralis luciferase, luminescence, biochemical; Potency, µM (highest dose often 115 µM), usual class: inhibitors; actives 2.5% (n = 76,000); AID 1347043; further: nearly all actives have a fitted effect of over 65% in size
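Purified P. pyralis luciferase (10nM final) in 50mM Tris acetate pH 7.5, 10mM Mg acetate, 0.01% Tween-20, 0.05% BSA with 10uM D-luciferin and 10uM ATP. Compounds titrated qHTS. Luminescence imaged on CCD.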
* marks the source's active call; other numbers are inactive results; i = inactive; u = inconclusive; x = no result given; [ ] = remark or other dose. A selection: hits, their analogues and other compounds. The true share with any hit is near 10%. Unless noted, the call rests on the fitted dose curve; in most records, active means well fitted curve in the direction sought with a large enough effect; inconclusive means small, poorly fitted or top-dose-only effect, or another doubt; inactive means no such curve, though single readings can be large; an effect the other way counts as inactive or inconclusive. On the % scale 0 is the no-effect control and ±100 the full control effect; potency means the concentration at half of the fitted maximal effect.

SMILES	3T3 cytotox	HEK cytotox	GPT2 inh	NPR1 antag	Luciferase inh
Cc1ccccc1C(=O)N1CCC2(CC1)c1nccn1-c1ccccc1CN2CC(C)C	u	44.7µM*	i	-25.7%	i
CCNC(=O)NC[C@H]1C[C@@H]2CCN1C[C@@H]2c1cc(-c2ccc3ccccc3c2)nn1C	31.6µM*	39.8µM*	i	1.9%[70.6 µM]	i
COc1cc2c(cc1OCc1ccccc1)N(C(=O)c1ccn(C)n1)CC21CCN(C)CC1	u	-20.7%	-14.7%	3.4%	i
COc1cc2c(cc1OC1CCCC1)NC(=O)C21CCN(Cc2cccnc2)CC1	u	100µM*	-3.3%[88.5 µM]	-7.8%[70.6 µM]	i
CC[C@H]1CN2CC[C@H]1C[C@@H]2CNC(=O)c1ccc2ccccc2c1	u	u	4.4%[88.5 µM]	-12.0%[70.6 µM]	i
CC1CCCC(=O)CCC/C=C/c2cc(O)cc(O)c2C(=O)O1 (configuration not stated)	x	x	3.7%[27.3 µM]	x	x
Cn1nc(-c2cccs2)cc1[C@H]1CN2CC[C@H]1C[C@@H]2COC(=O)Nc1cccc(C(F)(F)F)c1	-2.9%	-0.1%	i	1.5%	i
COc1cc2c(cc1OCC1CC1)NC(=O)C21CCN(c2ncc(C(C)C)cn2)CC1	79.4µM*	100µM*	u	6.1%[70.6 µM]	i
CCC(C)(C#N)O[C@@H]1O[C@H](CO)[C@@H](O)[C@H](O)[C@H]1O (some centres not stated)	x	x	i	x	x
Cc1nc(-c2ccc(F)cc2)cc([C@H]2CN3CC[C@H]2C[C@@H]3CNC(=O)c2ccco2)n1	100µM*	u	-6.2%[88.5 µM]	7.9%[70.6 µM]	i
Cc1ccc(C(=O)NC[C@H]2C[C@@H]3CCN2C[C@@H]3c2cc(-c3ccccc3)nn2C)cc1	u	u	i	5.1%[70.6 µM]	i
COc1cc2c(cc1OCc1ccccc1)NC(=O)C21CCN(c2ccnc(C)n2)CC1	u	28.2µM*	3.6%[88.5 µM]	u	u
O=C(Nc1ccc2n(c1=O)C[C@H]1C[C@@H]2CN(C(=O)NC2CCCCC2)C1)c1ccco1	89.1µM*	-13.2%[172 µM]	1.7%[88.5 µM]	1.9%[70.6 µM]	i
CC(=O)c1cccc(NC(=O)OC[C@H]2C[C@@H]3CCN2C[C@@H]3c2cc(C3CCCC3)nc(C)n2)c1	u	14.1µM*	0.5%	-7.7%	i
Cn1nc(-c2ccc(F)cc2)cc1[C@H]1CN2CC[C@H]1C[C@@H]2CNC(=O)NCc1ccccc1	u	25.1µM*	i	-16.0%	i
COc1cncc(-c2cc3c(cc2OC)C2(CCN(C(C)=O)CC2)C(=O)N3)c1	31.6µM*	-14.5%[172 µM]	2.6%[88.5 µM]	-0.1%[70.6 µM]	i
CC(=O)c1ccc(NC(=O)OC[C@H]2C[C@@H]3CCN2C[C@@H]3c2cc(C3CCCC3)nc(-c3ccncc3)n2)cc1	22.4µM*	31.6µM*	u	-16.6%	i
CN(Cc1ccccc1)C[C@H]1CN2CC[C@H]1C[C@@H]2CNC(=O)c1ccc(N(C)C)cc1	u	u	i	0.1%[70.6 µM]	i
COc1cc2c(cc1OC1CCCC1)NC(=O)C21CCN(C(=O)c2cccc(C#N)c2)CC1	22.4µM*	u	-9.1%	-9.6%	i
COc1cc2c(cc1OCc1ccccc1)N(C(=O)c1cc3ccccc3n1C)CC21CCN(C)CC1	12.6µM*	25.1µM*	i	-1.8%	i
COCC1(CO)C(=O)C2CCN1CC2 (configuration not stated)	x	x	i	x	x
COC1CC(=C(c2cccs2)c2cccs2)C[N+](C)(C)C1 (configuration not stated)	x	x	i	x	x
CN1C(=O)[C@@H]2C[C@@H](O)CN2C2(CN(Cc3cccnc3)C2)C1=O	-45.9%[174 µM]	-10.3%[172 µM]	i	0.0%[70.6 µM]	i
O=C(O)C1=NOC2CN(CC3CCNC3)CC12 (configuration not stated)	i	i	i	x	x
c1cncc(C2CCCCN2Cc2cc3n(n2)CCNC3)c1 (configuration not stated)	-18.6%	0.3%	2.3%	-2.3%	i
SMILES	3T3 cytotox	HEK cytotox	GPT2 inh	NPR1 antag	Luciferase inh
CN(C)CCc1c[nH]c2cccc(O)c12	x	x	10µM*	x	x
O=C(Nc1ccc2n(c1=O)C[C@H]1C[C@@H]2CN(C(=O)COc2ccccc2)C1)c1cccs1	u	u	-3.7%	-5.7%	i
Fc1ccc(CN2CCCC3(CC(c4ccccn4)=NO3)C2)cc1 (configuration not stated)	-16.9%	-23.0%	-2.3%	x	x
CC(=O)OC[C@]12C[C@H](OC(=O)CC(C)C)C(C)=C[C@H]1O[C@@H]1[C@H](O)[C@@H](OC(C)=O)[C@@]2(C)[C@@]12CO2	x	x	2.1%[27.3 µM]	x	x
CC[C@H]1CN2CC[C@H]1C[C@@H]2CNCc1ccc(C(F)(F)F)cc1	89.1µM*	u	u	-0.9%[70.6 µM]	i
O=C(NC[C@H]1C[C@@H]2CCN1C[C@@H]2CN1CCC(Cc2ccccc2)CC1)Nc1ccccc1	u	31.6µM*	4.1%	-1.5%	i
COc1ccc(-c2cc([C@H]3CN4CC[C@H]3C[C@@H]4CNS(=O)(=O)c3ccc(C)cc3)n(C)n2)cc1OC	22.4µM*	39.8µM*	u	0.5%	i
CCN1Cc2ccccc2NC(=O)C12CCNC2 (configuration not stated)	1.2%	0.3%	-17.7%	x	x
COc1cc2c(cc1CCc1ccccc1)N(C(=O)C1CCC(C)CC1)CC21CCN(C(C)=O)CC1 (configuration not stated)	31.6µM*	39.8µM*	-17.6%	u	i
COc1cc2c(cc1OCc1ccccc1)N([S+](=O)([O-])c1ccc3c(c1)CCO3)CC21CCN(C)CC1	u	u	0.8%	-9.1%	i
CC[C@H]1CN2CC[C@H]1C[C@@H]2CNC(=O)c1ccc(-c2ccccc2)cc1	u	89.1µM*	-5.0%[88.5 µM]	2.1%[70.6 µM]	i
CN(C)c1ccc(C(=O)NC[C@H]2C[C@@H]3CCN2C[C@@H]3CN2CCc3ccccc3C2)cc1	31.6µM*	89.1µM*	-5.5%[88.5 µM]	-26.2%[70.6 µM]	i
CN1CCN(C(=O)Cc2c[nH]c3ncc(-c4cccc(F)c4)cc23)CC1	u	-17.9%[172 µM]	0.4%[88.5 µM]	2.6%[70.6 µM]	i
COc1cc2c(cc1OC1CCCC1)NC(=O)C21CCN(C(C)=O)CC1	u	-33.7%[172 µM]	i	-6.4%[70.6 µM]	i
COc1cc2c(cc1CCc1ccccc1)N(C(=O)CC(C)C)CC21CCN(C(C)=O)CC1	u	u	-19.5%	2.1%	i
CN(C[C@H]1CN2CC[C@H]1C[C@@H]2CNC(=S)NCc1ccco1)c1ccccc1	28.2µM*	39.8µM*	i	1.9%[70.6 µM]	i
